BAZ2B block: BAZ2B (human) inhibition; Potency, µM (doses to about 114 µM), without a hit: at the top dose activity change, negative = inhibition, usual class: inhibitors; Q9UIF8; AlphaScreen BAZ2B-H3K14Ac peptide displacement; 4.4% of 360,000 active; note: % is set by controls: 0 for no effect and ±100 for the full control effect; nearly all actives have a fitted effect of over 60% in size
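In this displacement format the biotinylated H3(5-23) peptide acetylated at Lys14 serves as ligand at 50 nM, with BAZ2B at 50 nM in PBS pH 7.4 containing 0.01% Tween-20. Donor and acceptor beads are 10 ug/mL final.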
G9a block: inhibitors of human histone lysine methyltransferase G9a | 8.8% of 350,000 active | G9a H3K9 monomethylation, AlphaScreen, 2 h | Potency, µM (series often up to 102 µM), for the others: at the top dose activity, negative = inhibition, hits mostly inhibitors | Q96KQ7 | AID 504332; note: % is set by controls: 0 for no effect and ±100 for the full control effect; nearly all actives have a fitted effect of over 75% in size
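Chemiluminescent proximity detection of H3K9 monomethylation, read after 10 min bead incubation in the dark. Reaction: 20 nM G9a, 500 nM biotin-H3K9 peptide, 20 uM SAM cofactor, 2 h, room temperature, following 15 min enzyme-compound preincubation.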
ALOX12 inh: inhibitors of human 12S-lipoxygenase ALOX12; Potency, µM (top dose mostly 108 µM), inactives show at the top dose activity change, negative = inhibition, most hits filed as inhibitors; AID 1671190; 1.1% of 580,000 active; purified 12hLO, xylenol orange hydroperoxide absorbance; P18054; note: % is set by controls: 0 for no effect and ±100 for the full control effect
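Purified human 12hLO (150 nM final) in 25 mM Hepes, 0.01% Triton X-100, pH 7.0 was preincubated 15 min at room temperature with compound. Then 40 uM arachidonic acid was added, 30 min. Hydroperoxide was read by Fe-XO absorbance ratio 573/405 nm.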
HP1b chromo inh: HP1-beta chromodomain-methylated histone interaction inhibition. P83916. AlphaScreen HP1-beta / biotin-H3K9me3 peptide binding. Potency, µM (top dose mostly 114 µM), inactives show at the top dose activity change, negative = inhibition, hits mostly inhibitors. 0.56% of 390,000 active; note: nearly all actives have a fitted effect of over 70% in size
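HP1-beta protein (50 nM final) preincubated 30 min at room temperature with biotinylated H3(1-18)K9me3 peptide (50 nM) in PBS pH 7.4, 0.01% Tween-20, then compound added for 30 min. AlphaScreen streptavidin donor/nickel chelate acceptor beads (10 ug/mL final), 30 min dark, luminescence read.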
PLK1 PBD block: inhibitors of human PLK1 polo-box domain binding; P53350; Plk1 PBD binding of FITC phosphopeptide, fluorescence polarization; Potency, µM, inactives show max response, negative = inhibition, hits mostly inhibitors; 2.8% of 360,000 active; AID 720504; note: series mostly up to about 57 µM; % is set by controls: 0 for no effect and ±100 for the full control effect; nearly all actives have a fitted effect of over 65% in size
JMJD2A Tudor: inhibitors of human JMJD2A Tudor domain | 4.4% of 390,000 active | O75164 | AID 504339 | AlphaScreen JMJD2A-Tudor / H3K4me3 peptide binding | Potency, µM (highest dose often 114 µM), for inactives: at the top dose activity change, negative = inhibition, hits mostly inhibitors; note: % is set by controls: 0 for no effect and ±100 for the full control effect; nearly all actives have a fitted effect of over 50% in size
Target sequence (O75164 whole entry, looked up, the tested form may be a part): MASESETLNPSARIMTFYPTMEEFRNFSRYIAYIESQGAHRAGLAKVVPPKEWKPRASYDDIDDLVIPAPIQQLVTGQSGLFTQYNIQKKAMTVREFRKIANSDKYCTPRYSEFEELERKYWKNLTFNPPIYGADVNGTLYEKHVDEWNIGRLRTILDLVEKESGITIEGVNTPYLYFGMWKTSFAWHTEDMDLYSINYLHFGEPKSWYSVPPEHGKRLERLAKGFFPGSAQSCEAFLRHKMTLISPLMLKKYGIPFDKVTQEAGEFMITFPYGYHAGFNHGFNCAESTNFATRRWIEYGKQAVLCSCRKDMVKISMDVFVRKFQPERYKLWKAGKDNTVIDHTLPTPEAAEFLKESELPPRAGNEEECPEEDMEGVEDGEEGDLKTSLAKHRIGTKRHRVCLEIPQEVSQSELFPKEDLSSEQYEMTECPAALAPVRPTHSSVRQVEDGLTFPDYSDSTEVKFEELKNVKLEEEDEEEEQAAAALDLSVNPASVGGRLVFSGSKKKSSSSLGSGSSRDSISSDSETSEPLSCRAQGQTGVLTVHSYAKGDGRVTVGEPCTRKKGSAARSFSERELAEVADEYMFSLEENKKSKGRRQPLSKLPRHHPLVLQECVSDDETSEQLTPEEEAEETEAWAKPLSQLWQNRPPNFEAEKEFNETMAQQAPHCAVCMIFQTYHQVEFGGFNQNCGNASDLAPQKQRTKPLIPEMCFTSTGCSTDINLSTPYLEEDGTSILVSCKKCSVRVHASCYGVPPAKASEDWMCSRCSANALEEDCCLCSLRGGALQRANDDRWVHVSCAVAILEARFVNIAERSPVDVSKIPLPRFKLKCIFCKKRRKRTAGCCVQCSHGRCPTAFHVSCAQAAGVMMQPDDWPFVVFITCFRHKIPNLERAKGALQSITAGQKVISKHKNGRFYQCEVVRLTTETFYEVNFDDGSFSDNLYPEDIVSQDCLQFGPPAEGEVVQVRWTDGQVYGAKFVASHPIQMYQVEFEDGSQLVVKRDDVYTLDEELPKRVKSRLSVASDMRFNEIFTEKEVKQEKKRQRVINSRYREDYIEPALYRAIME
The depositor's hits bear a star; ? = inconclusive; . = not tested or not shown; [ ] = another dose, or the depositor's remark. In the library only some 9% were active in any assay of this set; here they are far more common. Calls come from the whole dose curve; as a rule, active = well fitted curve in the direction sought with a large enough effect; inconclusive = small, poorly fitted or top-dose-only effect, or another doubt; inactive = no such curve, though single readings can be large; an effect the other way counts as inactive or inconclusive. Potency is the fitted concentration of half-maximal effect.

SMILES	BAZ2B block	G9a block	ALOX12 inh	HP1b chromo inh	PLK1 PBD block	JMJD2A Tudor
Cc1ccc(OCCCCn2cnc3ccccc32)c(C)c1	25.1µM*	7.94µM*	-30.6%	?	1.6%	1.58µM*
Cc1c(O)cc2n(c1=O)-c1ccc(Cl)cc1C2(C)C	-1.1%	20.4%[59 µM]	4.4%	0.6%	-12.0%	-7.5%
CCOC(=O)c1sc(NC(=O)CNCc2cccnc2)c(C(=O)OCC)c1C	-17.5%	20.7%	1.5%	23.4%	-0.7%	-23.9%
COc1cccc(OC)c1C(=O)Nc1sc2c(c1C#N)CCC2	55.4%	.	1.6%	28.3%	-4.7%	-20.7%
Nc1[nH]c(=O)nc(Nc2ccccc2)c1N=O	.	.	497.0%	34.1%	-2.0%	35.5µM*
CC(C)CC(NC(N)=O)C(=O)Nc1ccc2c(c1)OCO2 (stereo unspecified)	?	-35.0%	-2.8%	8.8%	-12.9%	?
O=C(Nc1ccccc1)Nc1ccc2snnc2c1	1.4%	9.2%[59 µM]	?	0.4%	-19.6%	-13.0%[11.4 µM]
NC(=O)CSc1nnc(-c2ccccc2)c(-c2ccccc2)n1	-11.9%	-4.1%	-17.7%	31.0%	-9.4%	2.4%
O=C1Nc2ccc(C(=O)O)c(O)c2C1=O	.	.	-21.2%	-0.9%	-4.8%	56.2µM*
CC(=O)NCCC(=O)Nc1cc(S(=O)(=O)Nc2ccc(Cl)cc2)ccc1N1CCCC1	-10.2%	22.4µM*	?	-13.0%	26.7µM*	?
c1ccc2c(C3=NNC(=NC4CC4)SC3)c[nH]c2c1	-32.0%	12.6µM*	-1.8%	-6.8%	-16.4%	-33.8%
Cc1ccc(N(Cc2cccs2)C(=O)c2ccc(Br)o2)cc1	-27.3%	-4.6%[59 µM]	-9.7%	4.4%	.	10.3%
COc1ccc(C2C(C(=O)c3cccs3)=C(O)C(=O)N2c2nnc(C)s2)cc1OC (stereo unspecified)	50.1µM*	?	.	24.0%	?	79.4µM*
COc1ccccc1-c1nc(C#N)c(N2CCN(Cc3ccccc3)CC2)o1	28.2µM*	?	407.0%	14.1µM*	-2.2%	?
Cc1ccc(CCc2nnc(SCC(=O)Nc3ccccc3Cl)n2-c2ccccc2)o1	?	28.2µM*	-19.1%	-3.9%	-5.4%	-32.5%
COc1ccc(N(CC(=O)NCc2ccc3c(c2)OCO3)C(=O)CCC(=O)Nc2ccccn2)cc1	-1.9%	-41.9%	-3.4%	15.3%	-10.6%	-15.2%
CCC(NC(=O)CCc1c(C)c2cc3c(C)c(C)oc3cc2oc1=O)C(=O)N[C@@H](Cc1ccccc1)C(=O)O (stereo partly specified)	50.1µM*	?	4.2%	2.9%	-9.2%	?
O=c1oc2ccccc2c(N2CCCCC2)c1CN1CCCC1	6.3%	10.6%[59 µM]	8.3%	23.4%	-8.1%	4.3%
CCCOc1ccc(/C(O)=C2/C(=O)C(=O)N(CCCN3CCOCC3)C2c2ccncc2)cc1 (stereo unspecified)	?	14.1µM*	.	.	.	.
O=C1C=CC(=O)N1Nc1ccc(Br)cc1	0.0%	10.4%[59 µM]	-5.3%	49.3%	-21.6%	-12.2%
CCOc1ccc(N/N=C(/C#N)C(N)=O)cc1	-13.8%	?	?	16.2%	-2.3%	-30.2%
CC(C)c1ccc(S(=O)(=O)c2cnc(SCC(=O)Nc3ccc(F)cc3F)nc2N)cc1	-3.6%	5.7%[59 µM]	-15.1%	19.9%	.	-9.6%
Cc1ccc(NC(=O)C(c2ccc(Cl)cc2)N2CCOCC2)cc1 (stereo unspecified)	-14.5%	-27.2%	-13.6%	46.3%	-3.2%	-7.2%
CCN(CC)S(=O)(=O)c1nnc(NC(=O)c2ccc(C(C)C)cc2)s1	-13.3%	-16.8%[59 µM]	-2.2%	12.8%	.	-16.4%
O=C(Nc1ccc(Cl)cc1Cl)c1cccc(N2C(=O)C=CC2=O)c1	3.6%	?	?	?	1.89µM*	3.16µM*
COc1cccc(C(Nc2ccccn2)c2oc(CO)cc(=O)c2O)c1 (stereo unspecified)	79.4µM*	1.26µM*	-7.6%	?	21.2µM*	44.7µM*
